From PubChem
14-3-3 PPI: 14-3-3 gamma protein interaction modulation; P61981; FP, 14-3-3gamma / TMR-pS259-Raf peptide binding; inhibition, % at 40 µM; hit rate 0.19% among 160,000; AID 422; in the data active = inhibition above about 30%;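 note: 0% = protein plus tracer without compound and 100% = blank with tracer alone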
Target sequence (P61981 whole entry, looked up): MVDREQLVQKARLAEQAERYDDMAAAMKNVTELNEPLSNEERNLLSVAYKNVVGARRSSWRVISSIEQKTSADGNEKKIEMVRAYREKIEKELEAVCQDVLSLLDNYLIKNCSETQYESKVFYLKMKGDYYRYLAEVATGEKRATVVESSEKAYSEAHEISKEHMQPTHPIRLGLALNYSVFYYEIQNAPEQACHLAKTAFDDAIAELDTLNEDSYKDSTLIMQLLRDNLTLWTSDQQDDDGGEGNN
* = called active by the depositor; ! = not active in a repeat. Many of the other results were omitted from the sample, so hits are more common in it than they were.

SMILES | 14-3-3 PPI
Clc1cc2c(cc1CSc1nnnn1-c1ccccc1)OCO2 | -1.1
CCOC(=O)c1sc2ncnc(Nc3ccc(OC)cc3OC)c2c1C | -2.6
CCN(CC)c1ccc2cc(C(=O)Nc3ccc(C)cc3)c(=O)oc2c1 | -8.8
COC(=O)C1=C(C(=O)OC)SC(=C2C(=S)C(C)(C)N(C(=O)Nc3ccccc3)c3ccc(OC)cc32)S1 | 0.3
COc1ccc(C(=O)N2N=C3CCC(C)CC3C2(O)C(F)(F)F)cc1OC (stereo unspecified) | 2.0
CCn1c(CC(C)C)nnc1Sc1c(-c2ccccc2)c2cc(Cl)ccc2[nH]c1=O | -2.3
Fc1ccc(-c2cnc3ccccc3n2)cc1 | -9.5
COc1ccc2cc3cc(C(=O)N4CCOCC4)oc3nc2c1 | -2.1
COc1ccc(N=Cc2cc([N+](=O)[O-])cc(Br)c2O)cc1OC | 8.6
COc1cc(C=Cc2nc3cc(Cl)ccc3c(=O)n2-c2ccc(F)cc2)cc(OC)c1OC | -0.3
O=C(O)C1Sc2[nH]c(=O)sc2C2c3ccccc3OC(=O)C12 (stereo unspecified) | -33.8
Cc1ccc([N+](=O)[O-])c2c1NC(c1ccc(Br)cc1)C1CC=CC21 (stereo unspecified) | -10.9
COc1ccccc1C(=O)Nc1c2c(nn1-c1ccc(Oc3ccccc3)cc1)CSC2 | -3.4
COc1ccc(Cl)cc1NC(N)=Nc1nc(CSc2ccc(C)cc2)cc(=O)[nH]1 | -3.2
CCC(C)OC(=O)C1=C(C)NC2=C(C(=O)CC(c3ccccc3)C2)C1c1cccc2ccccc12 (stereo unspecified) | 19.3
CCN(CC)c1ccc(N=C2C(=O)Nc3ccccc32)cc1 | -36.4
COc1ccc(-c2cc(C(=O)Nc3cccc(Cl)c3C)no2)cc1 | -3.5
COC(=O)CC1SC(=O)NC1=Nc1ccc(O)cc1 (stereo unspecified) | -6.5
CCC(C)OC(=O)C1=C(C)NC2=C(C(=O)CC(c3ccccc3)C2)C1c1cc(OC)c(OC)cc1Br (stereo unspecified) | 38.8*
CCCSc1nnc2c(n1)OC(c1cc(OC)c(O)c(OC)c1)Nc1ccccc1-2 (stereo unspecified) | -8.6
O=C1c2cccc3c([N+](=O)[O-])ccc(c23)C(=O)N1c1ccccc1 | 4.2
CC(=O)C1=C(C)NC2(O)c3ccccc3C(=O)C12O (stereo unspecified) | 5.4
O=C(CCNC(=O)c1ccc(Br)o1)NCc1ccccc1Cl | 0.7
CC1(C)CC(=O)C(C2C3=C(CC(C)(C)CC3=O)Oc3ccc(Br)cc32)=C(O)C1 (stereo unspecified) | 3.8
Cc1ccc(N=Cc2cc(Cl)cc([N+](=O)[O-])c2O)cc1Cl | 41.6*
SMILES | 14-3-3 PPI
CCN(CC)c1ccc2cc(C(=O)Nc3ccccn3)c(=O)oc2c1 | 7.0
COc1ccccc1-n1nnnc1SCc1ccccc1 | -1.5
O=C(O)c1c(Cl)nc(Cl)c([N+](=O)[O-])c1Cl | 2.7
O=C1CCCC2=C1C1(O)C(=O)c3ccccc3C1(O)O2 (stereo unspecified) | 55.7*
Cc1ccc(N=C2C(=O)Nc3ccccc32)cc1 | -4.5
CC(C)OC(=O)c1c(NC(=O)c2cc3nc(-c4ccco4)cc(C(F)(F)F)n3n2)sc2c1CCCC2 | -11.0
COc1cc(C=Nc2ccc(O)cc2)ccc1OC(=O)CC1SC(=O)NC1=O (stereo unspecified) | 103.3*
Cc1nc2ccc(S(=O)(=O)NCc3ccc4c(c3)OCO4)cc2s1 | -1.2
COc1ccc(Cl)cc1NC(=O)CSc1nccn1-c1cccc(Cl)c1 | 2.6
O=C(O)c1cccnc1SC1CC(=O)N(c2ccc(N3CCOCC3)cc2)C1=O (stereo unspecified) | 30.3*
CCCCSc1nnc2c(n1)OC(c1cccc(OCC)c1OC)Nc1ccccc1-2 (stereo unspecified) | 70.4*
CC1(C)CC(=O)C2=C(C1)Nc1nc(SCc3ccccc3)[nH]c(=O)c1C2c1ccccc1 (stereo unspecified) | -1.7
CC(=O)C(c1ccccc1)C(C#N)(C#N)C(C#N)C#N (stereo unspecified) | 66.5*
O=C(CSc1nnnn1-c1cccc2ccccc12)Nc1ccccc1Oc1ccccc1 | 0.7
CCCCOC(=O)N1CCOCCOCCN(C(=O)OCCCC)CCOCCOCC1 | 0.2
Cc1c(C(=O)N2CCC(C#N)CC2)sc2ncnc(N3CCc4ccccc4C3)c12 | 16.6
Cc1ccc2cc3cc(C(=O)NC4CCN(Cc5ccccc5)CC4)oc3nc2c1 | -13.2
COc1ccc(NC(=O)C23CCC(C2)C(C)(C)C3=O)cc1 (stereo unspecified) | 0.7
C=CCc1cccc(C=Nc2cc(Br)ccc2O)c1O | 42.5*
CCCCCCSc1nnc2c(n1)OC(C)Nc1ccccc1-2 (stereo unspecified) | 44.0*
Cc1ccc2cc3cc(C(=O)N4CCN(c5cccc(C)c5C)CC4)oc3nc2c1 | 57.1*
CCN(CC)c1ccc(-c2cc(C#N)on2)cc1 | 40.8*
FC(F)Oc1ccc(Br)cc1C1C=C(c2ccc(Br)cc2)Nc2ncnn21 (stereo unspecified) | 2.8
CCCSc1nnc2c(n1)OC(c1cccc(C)n1)Nc1ccccc1-2 (stereo unspecified) | -5.3
Cc1ccc(CNC(=O)CCNC(=O)c2ccc(Br)o2)cc1 | -3.6
SMILES | 14-3-3 PPI
O=C(O)c1cccnc1SC1CC(=O)N(c2ccc([N+](=O)[O-])cc2)C1=O (stereo unspecified) | -4.8
COc1ccc(-c2ccc3c(N)c(C(=O)Nc4ccc5c(c4)OCCO5)sc3n2)cc1 | -3.4
O=C(NCCc1ccccc1)C1CCC(=O)N1C1CCCCC1 (stereo unspecified) | 4.0
Cc1ccc(-c2csc3ncn(Cc4cccc(Br)c4)c(=O)c23)cc1 | 0.6
NC1=CC(=O)c2cccc3cccc1c23 | 80.5*!
O=C1C(c2ccccc2F)N(CCC2=CCCCC2)C(=O)CN1C1CCCCCC1 (stereo unspecified) | -1.5
COc1ccc(/C(O)=C2\C(=O)C(=O)N(CCCn3ccnc3)C2c2ccccc2F)cc1 (stereo unspecified) | 36.7*
O=C(Nc1ccccc1Cl)c1ccc(F)c(S(=O)(=O)N2CCCc3ccccc32)c1 | 31.3*
CCC(C)NC(=O)C1(O)c2cc(Br)ccc2NC(=O)N1c1ccc(Cl)cc1 (stereo unspecified) | -2.6
c1ccc(Oc2ccc(Nc3ncnc4c3cnn4-c3ccccc3)cc2)cc1 | -9.2
CCC(C)NC(=O)CSc1nc(Nc2ccc(F)cc2)c2ccccc2n1 (stereo unspecified) | -8.3
FC(F)(F)c1cccc(C2=Nn3c(nnc3-c3ccccc3)SC2)c1 | -4.5
N#CC1=C(N)OC2=C(C(=O)CCC2)[C@]12C(=O)N(CC(N)=O)c1ccccc12 | -0.1
O=C1c2cccc3c(N4CCCC4)ccc(c23)C(=O)N1c1ccccc1 | -24.4
Cc1ccc(Cl)cc1NC(=O)c1ccncc1 | 2.5
Cc1ccc2cc3cc(C(=O)N4CC(C)CC(C)C4)oc3nc2c1 (stereo unspecified) | -3.8
COc1ccc(-c2cn(-c3ccc(OC)cc3)c(SCC(=O)Nc3nccs3)n2)cc1 | 12.1
Cc1[nH]c2ccccc2c1C1(O)C(=O)N(C)c2ccc(Cl)cc21 (stereo unspecified) | -3.8
CNc1ccc2nc3ccccc3[n+](CCO)c2c1 | 66.7*
CN1CCN(c2ccc([N+](=O)[O-])cc2S(=O)(=O)N2CCCC2)CC1 | 38.7*
